Test results reported in PubChem BioAssay (EPA / NIEHS).
Results filed as inconclusive are left out. Active and inactive are the calls of the source. Rule for the calls, unless noted: active = hit-call score of the fitted dose curve at least 0.9, where 1 is the maximum; inactive = score below 0.9.

Assays:
TTR (gene 7276) = test: CCTE_GLTED_hTTR_0.5uM: CCTE's human Transthyretin (hTTR) Inhibition Assay, with 0.5uM TTR, Great Lakes Toxicology and Ecology Division (GLTED) Lab (AID 2284320)
Outline: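 Cell-free displacement assay in which human TTR at 0.5 uM was incubated with test chemical for 2 h. Displacement of the ANSA probe was read by fluorescence at 380 nm excitation/475 nm emission. Loss of signal was fitted in the positive direction versus DMSO.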

[1] = CCTE_Mundy_HCI_iCellGluta_NOG_NeuronCount: CCTE's Neurite Outgrowth Assay in iCellGluta cells for Neuron Count, Mundy Lab (AID 2284340; active = hit-call score of the fitted dose curve at least 0.9, where 1 is the maximum;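 note: cells fixed about 48 h after compound addition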)
Outline: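 Neuron count read by automated high-content imaging of Hoechst 33342 and betaIII-tubulin/Alexa Fluor-488 labelling in human iPSC glutamatergic neurons. Activity fitted relative to DMSO.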

[2] = CCTE_Mundy_HCI_iCellGluta_NOG_NeuriteCount: CCTE's Neurite Outgrowth Assay in iCellGluta cells for Neurite Count, Mundy Lab (AID 2284342; active = hit-call score of the fitted dose curve at least 0.9, where 1 is the maximum;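 note: chemical exposure about 48 hours starting 2 hours after plating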)
[3] = Tanguay_ZF_120hpf_MO24: Oregon State University Tanguay Lab 24 Hour Post-fertilization zebrafish Assay for Mortality (AID 2284389)
Outline: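 Dechorionated wild-type zebrafish embryos, 1 per well, statically exposed from 6 hpf at 28C, 0.64% DMSO final. Mortality scored as binary present/absent at 24 hpf by brightfield microscopy, relative to DMSO.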

[4] = Tanguay_ZF_120hpf_AXIS: Oregon State University Tanguay Lab 120 Hour Post-fertilization zebrafish Assay for Axial Malformation (AID 2284398)
Outline: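 Dechorionated 5D wild-type zebrafish embryos exposed statically, one per well, from 6 to 120 hpf at 28C, 0.64% DMSO. Axial malformation scored as present/absent by brightfield microscopy at 120 hpf; dead embryos not scored.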

[5] = Tanguay_ZF_120hpf_MORT: Oregon State University Tanguay Lab 120 Hour Post-fertilization zebrafish Assay for Mortality (AID 2284399)
Outline: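 Dechorionated wild-type Tropical 5D zebrafish embryos, one per well from 6 hpf, static exposure to 120 hpf at 28C in sealed dark plates, 0.64% DMSO final. Mortality scored as binary by brightfield at 24 and 120 hpf.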

[6] = Tanguay_ZF_120hpf_EDEM: Oregon State University Tanguay Lab 120 Hour Post-fertilization zebrafish Assay for Edema Malformation (AID 2284400)
Outline: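 Dechorionated Tropical 5D wild-type embryos, one per well, statically exposed from 6 to 120 hpf at 28C in 0.64% DMSO. Edema scored present/absent by brightfield microscopy at 120 hpf; dead embryos not scored; fit versus DMSO.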

[7] = CCTE_Padilla_ZF_Score.Craniofacial: CCTE's 144 Hour Post-fertilization zebrafish Assay Score for Craniofacial Malformation, Padilla Lab (AID 2284405)
Outline: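 Wild-type zebrafish embryos (with chorions), one per well in 10% Hanks', were dosed at 6–8 hpf in sealed plates and kept at 26C. They were rinsed at 5 dpf. At 6 dpf two blinded assessors scored craniofacial malformations by brightfield stereomicroscopy.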

[8] = CCTE_Padilla_ZF_Score.Swim_bladder: CCTE's 144 Hour Post-fertilization zebrafish Assay Score for Swim Bladder Malformation, Padilla Lab (AID 2284408)
Outline: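 Wild-type zebrafish embryos, one per well in 10% Hanks', dosed at 6–8 hpf, sealed, reared at 26C and rinsed at 5 dpf. Blinded assessors scored uninflated swim bladder by stereomicroscopy at 6 dpf, relative to DMSO.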

[9] = CCTE_Padilla_ZF_Score.Position: CCTE's 144 Hour Post-fertilization zebrafish Assay Score for Position, Padilla Lab (AID 2284409)
Outline: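 Wild-type zebrafish embryos (with chorions) exposed singly from 6–8 hpf in sealed wells of Hanks' solution at 26C, rinsed at 5 dpf. At 6 dpf, blinded assessors scored abnormal water-column position by brightfield stereomicroscopy, relative to DMSO.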

[10] = CCTE_Padilla_ZF_Score.Living: CCTE's 144 Hour Post-fertilization zebrafish Assay Score for Viability, Padilla Lab (AID 2284410);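 note: larval death at 6 dpf judged by absent heartbeat or coagulation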
Outline: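 Wild-type zebrafish embryos were exposed singly from 6–8 hpf in sealed wells of Hanks' solution at 26C, then rinsed at 5 dpf. At 6 dpf, blinded assessors scored mortality (no heartbeat or coagulation) by stereomicroscopy, fitted against DMSO.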

[11] = CCTE_Padilla_ZF_Score.General: CCTE's 144 Hour Post-fertilization zebrafish Assay Score for General Malformation, Padilla Lab (AID 2284411)
Outline: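 Wild-type zebrafish embryos were plated singly at 6-8 hpf in 10% Hanks' and exposed in sealed wells at 26C until rinsed on 5 dpf. At 6 dpf two blinded assessors scored mortality, hatching and malformations by stereomicroscopy; gain-of-signal versus DMSO.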

[12] = CCTE_Padilla_ZF_Score.Tail: CCTE's 144 Hour Post-fertilization zebrafish Assay Score for Tail Malformation, Padilla Lab (AID 2284414)
Outline: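 Wild-type zebrafish embryos, one per well in 200 uL 10% Hanks', dosed at 6-8 hpf, sealed, and kept at 26 C on a 14:10 h light cycle. Chemical was rinsed out at 5 dpf. Blinded brightfield scoring of tail defects followed at 6 dpf.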

[13] = CCTE_Padilla_ZF_Score.Blood_pooling: CCTE's 144 Hour Post-fertilization zebrafish Assay Score for Blood Pooling, Padilla Lab (AID 2284415)
Outline: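 Wild-type outbred zebrafish embryos, one per well in 10% Hanks', exposed from 6–8 hpf in sealed plates at 26C on 14:10 h light:dark, rinsed at 5 dpf. Blinded stereomicroscope scoring of blood pooling at 6 dpf; gain-of-signal versus DMSO.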

[14] = CCTE_Deisenroth_5AR_NBTE_donor: CCTE's 5alpha-reductase NanoBRET Target Engagement Assay […], Deisenroth Lab (AID 2284319); details: actives raise or lower the signal
Outline: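 Donor NanoLuc luminescence at 460-20 nm is the read-out, serving artifact detection. Transiently expressed SRD5A2-NanoLuc in HEK293T; 5 h total chemical exposure, testosterone tracer added for the final 2 h; fitting bidirectional relative to DMSO baseline.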

[15] = CCTE_Deisenroth_5AR_NBTE_acceptor: CCTE's 5alpha-reductase NanoBRET Target Engagement Assay - Autofluorescence Screen, Deisenroth Lab (AID 2284321); details: actives raise or lower the signal;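 note: compound fluorescence in the acceptor channel under 460 nm excitation flags autofluorescence artifacts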
Outline: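 Chemicals diluted to a nominal 100 uM in DMSO were scanned at 460 nm excitation. Samples were read in three independent runs (n=3). Gain or loss of acceptor signal was fitted relative to DMSO.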

SRD5A2 (gene 6716) = test: CCTE_Deisenroth_5AR_NBTE_ratio: CCTE's 5alpha-reductase NanoBRET Target Engagement Assay - Ratio, Deisenroth Lab (AID 2284322); details: actives raise or lower the signal
Outline: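 Reverse-transfect HEK293T with pNLF1-C-SRD5A2, express 20 h. Pre-incubate cells with chemical 3 h (8-point series, 10 nM - 29.9 uM, duplicate). Add testosterone tracer, 2 h more. Add substrate/inhibitor, read donor and acceptor emission.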

SERPINA7 (gene 6906) = test: CCTE_GLTED_hTBG: CCTE's human Thyroxine-binding Globulin (TBG) Inhibition Assay, Great Lakes Toxicology and Ecology Division (GLTED) Lab (AID 2284343; active = hit-call score of the fitted dose curve at least 0.9, where 1 is the maximum;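 note: active chemicals lower fluorescence versus DMSO baseline by displacing probe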)
Outline: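 Cell-free binding assay in which human TBG is incubated with test chemical for 2 hours and displacement of the fluorescent probe ANSA is read at 380 nm excitation/475 nm emission. Activity is fitted against DMSO as the negative control.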

[16] = CCTE_Padilla_ZF_Score.Edema: CCTE's 144 Hour Post-fertilization zebrafish Assay Score for Edema Malformation, Padilla Lab (AID 2284406)
Outline: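 Wild-type zebrafish embryos, one per well in Hanks' solution, dosed at 6-8 hpf, sealed and reared at 26C on a 14:10 h cycle; rinsed on 5 dpf. At 6 dpf, blinded assessors scored edema by stereomicroscopy.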

[17] = CCTE_Padilla_ZF_Score.Spine: CCTE's 144 Hour Post-fertilization zebrafish Assay Score for Spine Malformation, Padilla Lab (AID 2284407)
Outline: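 Wild-type zebrafish embryos, one per well in Hanks' solution, dosed at 6–8 hpf in sealed plates at 26C, 14:10 h light:dark; rinsed at 5 dpf. Two blinded assessors scored spinal defects by stereomicroscopy at 6 dpf; fitted versus DMSO.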

O=C(F)C1(F)C(F)(F)C(F)(F)C(F)(F)C(F)(F)C1(F)F
AC50 (TTR (gene 7276)): 32.9 µM (active) | outcome [1]: inactive | outcome [2]: inactive | outcome [3]: inactive | outcome [4]: inactive | outcome [5]: inactive | outcome [6]: inactive | outcome [7]: inactive | outcome [8]: inactive | outcome [9]: inactive | outcome [10]: inactive | outcome [11]: inactive | outcome [12]: inactive | outcome [13]: inactive

CCCCCCCC/C=C\CCCCCCCC(=O)N(C)CC(=O)O
outcome [14]: inactive | outcome [15]: inactive | outcome (SRD5A2 (gene 6716)): inactive | AC50 (SERPINA7 (gene 6906)): 5.56 µM (active)

CNS(=O)(=O)C(F)(F)C(F)(F)C(F)(F)C(F)(F)C(F)(F)C(F)(F)C(F)(F)C(F)(F)F
AC50 (TTR (gene 7276)): 1.34 µM (active) | outcome [3]: inactive | outcome [4]: inactive | AC50 [5]: 56.9 µM (active) | AC50 [6]: 47.8 µM (active) | AC50 [7]: 85.1 µM (active) | AC50 [8]: 0.606 µM (active) | outcome [9]: inactive | outcome [10]: inactive | AC50 [11]: 0.737 µM (active) | outcome [12]: inactive | outcome [13]: inactive

CCOC(=O)CC(=O)C(F)(F)C(F)(F)F
AC50 (TTR (gene 7276)): 49.8 µM (active) | outcome [3]: inactive | outcome [4]: inactive | outcome [5]: inactive | outcome [6]: inactive | outcome [7]: inactive | outcome [8]: inactive | outcome [9]: inactive | outcome [10]: inactive | outcome [11]: inactive | outcome [12]: inactive | outcome [13]: inactive

CC(C)Nc1ccc(NC(C)C)c2c1C(=O)c1ccccc1C2=O
outcome [14]: inactive | outcome [15]: inactive | AC50 (SRD5A2 (gene 6716)): 3.06 µM (active)

O=S(=O)(OCC(F)(F)F)C(F)(F)C(F)(F)C(F)(F)C(F)(F)F
AC50 (TTR (gene 7276)): 1.4 µM (active) | outcome [3]: inactive | outcome [4]: inactive | outcome [5]: inactive | outcome [6]: inactive | outcome [7]: inactive | AC50 [8]: 88.8 µM (active) | outcome [9]: inactive | outcome [10]: inactive | outcome [11]: inactive | outcome [12]: inactive | AC50 [13]: 33.3 µM (active)

O=S(=O)(O)CCC(F)(F)C(F)(F)C(F)(F)C(F)(F)F
AC50 (TTR (gene 7276)): 2.1 µM (active) | outcome [3]: inactive | outcome [4]: inactive | outcome [5]: inactive | outcome [6]: inactive | outcome [7]: inactive | outcome [8]: inactive | outcome [9]: inactive | outcome [10]: inactive | outcome [11]: inactive | outcome [12]: inactive | outcome [13]: inactive

C=CC(=O)OCC(F)(F)C(F)(F)C(F)(F)C(F)(F)C(F)(F)C(F)(F)C(F)(F)C(F)F
AC50 (TTR (gene 7276)): 1.84 µM (active) | outcome [3]: inactive | outcome [4]: inactive | outcome [5]: inactive | outcome [6]: inactive | outcome [7]: inactive | AC50 [8]: 102 µM (active) | outcome [9]: inactive | outcome [10]: inactive | outcome [11]: inactive | outcome [12]: inactive | outcome [13]: inactive

O=C(O)C(F)(F)C(F)(F)C(F)(F)C(F)(F)C(F)(F)C(F)(F)C(F)F
AC50 (TTR (gene 7276)): 0.275 µM (active) | AC50 (SERPINA7 (gene 6906)): 26.5 µM (active) | outcome [7]: inactive | outcome [16]: inactive | outcome [8]: inactive | outcome [9]: inactive | outcome [10]: inactive | outcome [11]: inactive | outcome [12]: inactive | outcome [13]: inactive

NC(=O)C(F)(F)C(F)(F)C(F)(F)C(F)(F)C(F)(F)C(F)(F)C(F)(F)F
AC50 (TTR (gene 7276)): 5.65 µM (active) | outcome [1]: inactive | outcome [2]: inactive | AC50 [3]: 52.7 µM (active) | outcome [4]: inactive | AC50 [5]: 41.3 µM (active) | outcome [6]: inactive | outcome [7]: inactive | outcome [8]: inactive | outcome [9]: inactive | outcome [10]: inactive | outcome [11]: inactive | outcome [12]: inactive | outcome [13]: inactive

OCC(F)(F)C(F)(F)C(F)(F)C(F)(F)C(F)(F)C(F)(F)C(F)(F)C(F)(F)CO
AC50 (TTR (gene 7276)): 2.78 µM (active) | AC50 [3]: 72.8 µM (active) | outcome [4]: inactive | AC50 [5]: 19.6 µM (active) | outcome [6]: inactive | outcome [7]: inactive | AC50 [8]: 3.96 µM (active) | outcome [9]: inactive | AC50 [10]: 22.2 µM (active) | AC50 [11]: 4.17 µM (active) | outcome [12]: inactive | outcome [13]: inactive

CCN=C1C=CC(=C(c2ccc(N(CC)CC)cc2)c2ccc(N(CC)CC)cc2)c2ccccc21
AC50 [14]: 6.95 µM (active) | AC50 [15]: 2.24 µM (active) | AC50 (SRD5A2 (gene 6716)): 0.166 µM (active) | AC50 (SERPINA7 (gene 6906)): 4.51 µM (active)

O=C(O)CCC(F)(F)C(F)(F)C(F)(F)C(F)(F)C(F)(F)C(F)(F)C(F)(F)F
AC50 (TTR (gene 7276)): 3.34 µM (active) | outcome [1]: inactive | outcome [2]: inactive | outcome [3]: inactive | outcome [4]: inactive | outcome [5]: inactive | outcome [6]: inactive | outcome [7]: inactive | outcome [17]: inactive | outcome [8]: inactive | outcome [9]: inactive | outcome [10]: inactive | outcome [11]: inactive | outcome [12]: inactive | outcome [13]: inactive
